Results: PubChem BioAssay (Tox21)
Records with an inconclusive call do not appear. Some compounds were tested as several samples or in several runs, with calls that do not always agree. Calls of active or inactive are those of the source. Unless noted, the call rests on the fitted dose curve; in most records, active means well fitted curve in the direction sought with a large enough effect in the repeat runs; inconclusive means weak or mixed curves; inactive means no such curve, though single readings can be large; an effect the other way counts as inactive or inconclusive.

Columns and labels:
[1] = qHTS assay to identify aromatase inhibitors - cell viability counter screen (AID 743084);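 further: cells stimulated with testosterone during compound exposure; nearly all actives have a fitted effect of over 55% in size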; further: potency means the concentration at half of the fitted maximal effect
[2] = qHTS assay to identify small molecule that activate the aryl hydrocarbon receptor (AhR) signaling pathway - cell viability counter screen (AID 743086); further: nearly all actives have a fitted effect of over 45% in size; further: potency means the concentration at half of the fitted maximal effect;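 on viability change, negative = cytotoxic: HepG2 liver cells carrying the AhR DRE luciferase reporter; series mostly up to about 70 µM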
Method in brief: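 HepG2-AhR-luc (HG2L7.5c1) cells, 4000/well, were preincubated 5 h at 37C, exposed to compound in qHTS format for 24 hr at 37C, then given CellTiter-Fluor for 30 min; viability was read as fluorescence in the reporter wells.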

[3] = molecular target: Peroxisome proliferator-activated receptor gamma (Homo sapiens) (UniProt P37231); assay: qHTS assay to identify small molecule agonists of the peroxisome proliferator-activated receptor gamma (PPARg) signaling pathway (AID 743094; active means well fitted activation curve with a large enough effect in the signal ratio in the repeat runs, not every such curve was filed as active; the % refers to the signal ratio)
Method in brief: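 HEK293H PPARg-bla cells, 5 h settle at 37C/5% CO2; compound (DMSO) 17 h, 37C; B/G FRET substrate 1 h RT; fluorescence intensity read-out. qHTS format.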

[4] = molecular target: Peroxisome proliferator-activated receptor gamma (Homo sapiens) (UniProt P37231); assay: qHTS assay to identify small molecule antagonists of the peroxisome proliferator-activated receptor gamma (PPARg) signaling pathway (AID 743191; calls by dose curve; further: series mostly up to about 63 µM; nearly all actives have a fitted effect of over 30% in size)
Method in brief: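 GeneBLAzer PPARg UAS-bla HEK293H cells carrying a UAS-driven beta-lactamase reporter were plated at 3000 cells/well, preincubated 5 h at 37C, then given compound for 17 h at 37C; LiveBLAzer B/G FRET substrate was read after 1 h at room temperature.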

[5] = qHTS assay to identify small molecule antagonists of the peroxisome proliferator-activated receptor gamma (PPARg) signaling pathway - cell viability counter screen (AID 743194); further: nearly all actives have a fitted effect of over 55% in size
Method in brief: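 PPARg-UAS-bla HEK293H cells were plated, rested 5 h at 37 C, then treated with compounds plus rosiglitazone (50 nM final) for 17 h at 37 C; viability was then read by CellTiter-Glo luminescence after 30 min at room temperature.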

[6] = qHTS assay for small molecule agonists of the antioxidant response element (ARE) signaling pathway (AID 743202; active means well fitted activation curve with a large enough effect in the signal ratio in the repeat runs, not every such curve was filed as active; the % refers to the signal ratio)
Method in brief: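 Following a 16 h, 37 C exposure of reporter HepG2 cells (ARE-driven beta-lactamase, 2,000 cells/well) to compounds, FRET substrate was applied for 2 h at room temperature and fluorescence intensity recorded.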

[7] = qHTS assay for small molecule agonists of the antioxidant response element (ARE) signaling pathway - cell viability counter screen (AID 743203; calls by dose curve; further: nearly all actives have a fitted effect of over 55% in size)
Method in brief: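 Luminescence read-out (CellTiter-Glo, 30 min at room temperature) measured cell viability in the same wells as the ARE beta-lactamase reporter. HepG2 ARE-bla cells were treated with compounds for 16 hrs at 37C/5% CO2.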

[8] = qHTS assay for small molecule activators of the heat shock response signaling pathway - cell viability counter screen (AID 743209); further: nearly all actives have a fitted effect of over 50% in size
Method in brief: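 HSE-bla HeLa; 1500 cells/well; overnight 37 C, 5% CO2; compound 5 h 37 C; LiveBLAzer B/G substrate 2.5 h RT; CellTiter-Glo 30 min RT; luminescence.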

[9] = qHTS assay for small molecule activators of the heat shock response signaling pathway (AID 743210; active means well fitted activation curve with a large enough effect in the signal ratio in the repeat runs, with a control signal flat, not every such curve was filed as active; the % refers to the signal ratio; further: series mostly up to about 63 µM)
Method in brief: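 Heat shock element–beta-lactamase HeLa reporter cells; qHTS with compounds for 5 h at 37 C; detection by FRET substrate fluorescence after 2.5 h at RT.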

[10] = qHTS assay to identify small molecule agonists of the peroxisome proliferator-activated receptor delta (PPARd) signaling pathway - cell viability counter screen (AID 743211); further: nearly all actives have a fitted effect of over 55% in size
Method in brief: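 PPARd-bla HEK293H cells (3000/well) were pre-incubated 5 h at 37 C, then exposed to compound for 17 h at 37 C. After 2 h with LiveBLAzer substrate, CellTiter-Glo was added to the same wells; luminescence read after 30 min at room temperature.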

[11] = molecular target: Peroxisome proliferator-activated receptor delta (Homo sapiens) (UniProt Q03181); assay: qHTS assay to identify small molecule agonists of the peroxisome proliferator-activated receptor delta (PPARd) signaling pathway (AID 743212; calls by dose curve)
Method in brief: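 Beta-lactamase reporter read by fluorescence (LiveBLAzer B/G FRET, 2 h, room temperature). Test agents, in DMSO, incubated at 37 C with PPARd-bla HEK293H cells.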

[12] = qHTS assay to identify small molecule antagonists of the peroxisome proliferator-activated receptor delta (PPARd) signaling pathway - cell viability counter screen (AID 743213); further: nearly all actives have a fitted effect of over 50% in size
Method in brief: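 CellTiter-Glo was added to PPARd-bla HEK293H wells following 17 h compound treatment in the presence of 300 nM L165041. Luminescence was recorded after 30 min at room temperature.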

[13] = molecular target: Peroxisome proliferator-activated receptor delta (Homo sapiens) (UniProt Q03181); assay: qHTS assay to identify small molecule antagonists of the peroxisome proliferator-activated receptor delta (PPARd) signaling pathway (AID 743215; active means well fitted inhibition curve with a large enough effect in the signal ratio in the repeat runs, not every such curve was filed as active; the % refers to the signal ratio;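 further: cells stimulated with agonist L165041 at 300 nM final during compound exposure; series mostly up to about 62 µM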)
Method in brief: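 HEK293H GeneBLAzer PPARd UAS-bla reporter cells; cpd + L165041 300 nM final, 17 h 37 C; LiveBLAzer B/G FRET substrate 2 h RT; fluorescence intensity read-out. Antagonist mode.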

[14] = qHTS assay to identify small molecule agonists of the farnesoid-X-receptor (FXR) signaling pathway - cell viability counter screen (AID 743218); further: nearly all actives have a fitted effect of over 45% in size
Method in brief: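 Luminescence from CellTiter-Glo, read after 30 min at RT, reports viability of GeneBLAzer FXR-UAS-bla HEK 293T cells treated 16 h with compounds in the wells used for the beta-lactamase reporter.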

[15] = qHTS assay to identify small molecule antagonists of the farnesoid-X-receptor (FXR) signaling pathway - cell viability counter screen (AID 743221; active means well fitted cell-killing curve with a large enough effect in the repeat runs, not every such curve was filed as active; further: nearly all actives have a fitted effect of over 50% in size)
Method in brief: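 GeneBLAzer FXR-UAS-bla HEK 293T cells, compound plus chenodeoxycholic acid (50 uM final), 16 h at 37 C. CellTiter-Glo added to the same wells after the beta-lactamase read; luminescence read after 30 min at room temperature as viability.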

[16] = molecular target: Vitamin D3 receptor (Homo sapiens) (UniProt P11473); assay: qHTS assay to identify small molecule agonists of the vitamin D receptor (VDR) signaling pathway (AID 743222; calls by dose curve)
Method in brief: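 Beta-lactamase reporter readout (LiveBLAzer B/G FRET, 2 h RT) in VDR-bla cells after 16 h compound treatment at 37C, 5% CO2; cells pre-incubated 4 h before pin transfer of DMSO solutions.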

[17] = molecular target: Vitamin D3 receptor (Homo sapiens) (UniProt P11473); assay: qHTS assay to identify small molecule antagonists of the vitamin D receptor (VDR) signaling pathway (AID 743223; active means well fitted inhibition curve with a large enough effect in the signal ratio in the repeat runs, not every such curve was filed as active; the % refers to the signal ratio)
Method in brief: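 VDR-bla cells were treated with compound plus 3 nM final 1alpha,25-dihydroxyvitamin D3 for 16 h at 37C. Beta-lactamase reporter read by B/G FRET substrate fluorescence after 2 h at room temperature. qHTS format.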

[18] = molecular target: Bile acid receptor (Homo sapiens) (UniProt Q96RI1); assay: qHTS assay to identify small molecule agonists of the farnesoid-X-receptor (FXR) signaling pathway (AID 743220; active means well fitted activation curve with a large enough effect in the signal ratio in the repeat runs, not every such curve was filed as active; the % refers to the signal ratio)
Method in brief: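 FXR-UAS-bla HEK 293T cells carrying a UAS-driven beta-lactamase reporter were plated for 5 h at 37C/5% CO2, then exposed to DMSO-dissolved Tox21 10K compounds for 16 h at 37C. A LiveBLAzer B/G FRET substrate was loaded for 2 h at room temperature before fluorescence reading.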

[19] = molecular target: Aryl hydrocarbon receptor (Homo sapiens) (UniProt P35869); assay: qHTS assay to identify small molecule that activate the aryl hydrocarbon receptor (AhR) signaling pathway (AID 743085);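 further: HG2L7.5c1 human HepG2 liver cells with stably integrated DRE-driven firefly reporter; series mostly up to about 70 µM; nearly all actives have a fitted effect of over 15% in size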
Method in brief: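 HepG2 cells stably carrying a 20-DRE firefly luciferase reporter (HG2L7.5c1) treated with compound for 24 hr at 37C. Luciferase read by ONE-Glo luminescence, with CellTiter-Fluor viability read first.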

[20] = molecular target: Bile acid receptor (Homo sapiens) (UniProt Q96RI1); assay: qHTS assay to identify small molecule antagonists of the farnesoid-X-receptor (FXR) signaling pathway (AID 743217; active means well fitted inhibition curve with a large enough effect in the signal ratio in the repeat runs, not every such curve was filed as active; the % refers to the signal ratio)
Method in brief: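 Read-out: beta-lactamase FRET fluorescence (LiveBLAzer B/G substrate, 2 h, room temperature) in GeneBLAzer FXR-UAS-bla HEK 293T cells. Compounds were co-dosed with 50 uM chenodeoxycholic acid (final) and incubated 16 h at 37 °C.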
On the % scale 0 is the no-effect control and ±100 the full control effect.

Chain of Peroxisome proliferator-activated receptor delta (Homo sapiens) (Q03181 whole entry, looked up): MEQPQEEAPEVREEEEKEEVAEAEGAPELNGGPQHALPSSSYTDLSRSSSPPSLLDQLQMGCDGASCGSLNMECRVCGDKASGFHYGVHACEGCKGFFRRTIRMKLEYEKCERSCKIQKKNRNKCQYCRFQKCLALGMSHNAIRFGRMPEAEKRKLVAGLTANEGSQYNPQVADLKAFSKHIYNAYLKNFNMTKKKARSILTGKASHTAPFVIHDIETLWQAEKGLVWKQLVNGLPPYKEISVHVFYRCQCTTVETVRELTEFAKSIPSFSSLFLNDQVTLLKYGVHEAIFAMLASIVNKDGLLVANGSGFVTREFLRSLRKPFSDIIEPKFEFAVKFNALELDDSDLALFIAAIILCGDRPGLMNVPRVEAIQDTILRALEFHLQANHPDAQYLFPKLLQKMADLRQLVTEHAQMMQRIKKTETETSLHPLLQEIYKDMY
Chain of Vitamin D3 receptor (Homo sapiens) (P11473 whole entry, looked up): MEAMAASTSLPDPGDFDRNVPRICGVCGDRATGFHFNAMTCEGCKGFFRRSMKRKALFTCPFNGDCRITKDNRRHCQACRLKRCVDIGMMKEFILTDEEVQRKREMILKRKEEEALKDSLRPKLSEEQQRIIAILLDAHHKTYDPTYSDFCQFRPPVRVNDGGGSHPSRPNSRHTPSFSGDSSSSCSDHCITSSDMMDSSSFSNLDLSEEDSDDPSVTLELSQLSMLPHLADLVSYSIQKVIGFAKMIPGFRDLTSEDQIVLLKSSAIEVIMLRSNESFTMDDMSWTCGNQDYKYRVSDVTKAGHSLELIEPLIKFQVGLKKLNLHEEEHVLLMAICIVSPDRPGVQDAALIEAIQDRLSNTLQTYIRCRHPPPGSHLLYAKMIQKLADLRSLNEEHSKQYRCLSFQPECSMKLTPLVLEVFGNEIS
Chain of Bile acid receptor (Homo sapiens) (Q96RI1 whole entry, looked up): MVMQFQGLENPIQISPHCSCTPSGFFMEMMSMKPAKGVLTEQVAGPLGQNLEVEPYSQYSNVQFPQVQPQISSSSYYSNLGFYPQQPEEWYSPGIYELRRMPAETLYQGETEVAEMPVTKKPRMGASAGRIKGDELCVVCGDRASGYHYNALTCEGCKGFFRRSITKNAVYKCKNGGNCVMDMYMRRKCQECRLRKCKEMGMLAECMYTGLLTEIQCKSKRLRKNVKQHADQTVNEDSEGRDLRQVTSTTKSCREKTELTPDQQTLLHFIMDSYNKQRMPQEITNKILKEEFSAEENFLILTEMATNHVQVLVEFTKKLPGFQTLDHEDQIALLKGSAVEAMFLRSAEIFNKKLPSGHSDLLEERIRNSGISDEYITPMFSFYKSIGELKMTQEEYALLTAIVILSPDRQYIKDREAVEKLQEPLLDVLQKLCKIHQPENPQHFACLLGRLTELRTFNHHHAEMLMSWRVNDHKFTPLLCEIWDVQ
Chain of Peroxisome proliferator-activated receptor gamma (Homo sapiens) (P37231 whole entry, looked up): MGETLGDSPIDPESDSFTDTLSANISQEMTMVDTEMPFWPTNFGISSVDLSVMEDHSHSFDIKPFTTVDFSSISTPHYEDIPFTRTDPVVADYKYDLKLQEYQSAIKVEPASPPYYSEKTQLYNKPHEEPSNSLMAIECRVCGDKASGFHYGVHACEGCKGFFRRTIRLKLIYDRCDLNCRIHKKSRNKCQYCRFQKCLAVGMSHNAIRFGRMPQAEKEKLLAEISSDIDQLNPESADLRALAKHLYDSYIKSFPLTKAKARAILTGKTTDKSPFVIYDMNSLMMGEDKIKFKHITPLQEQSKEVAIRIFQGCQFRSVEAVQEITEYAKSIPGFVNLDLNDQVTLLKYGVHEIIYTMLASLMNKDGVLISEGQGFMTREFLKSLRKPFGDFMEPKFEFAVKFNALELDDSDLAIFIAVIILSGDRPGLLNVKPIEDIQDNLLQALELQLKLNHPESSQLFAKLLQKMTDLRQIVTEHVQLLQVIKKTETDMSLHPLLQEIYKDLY
Chain of Aryl hydrocarbon receptor (Homo sapiens) (P35869 whole entry, looked up): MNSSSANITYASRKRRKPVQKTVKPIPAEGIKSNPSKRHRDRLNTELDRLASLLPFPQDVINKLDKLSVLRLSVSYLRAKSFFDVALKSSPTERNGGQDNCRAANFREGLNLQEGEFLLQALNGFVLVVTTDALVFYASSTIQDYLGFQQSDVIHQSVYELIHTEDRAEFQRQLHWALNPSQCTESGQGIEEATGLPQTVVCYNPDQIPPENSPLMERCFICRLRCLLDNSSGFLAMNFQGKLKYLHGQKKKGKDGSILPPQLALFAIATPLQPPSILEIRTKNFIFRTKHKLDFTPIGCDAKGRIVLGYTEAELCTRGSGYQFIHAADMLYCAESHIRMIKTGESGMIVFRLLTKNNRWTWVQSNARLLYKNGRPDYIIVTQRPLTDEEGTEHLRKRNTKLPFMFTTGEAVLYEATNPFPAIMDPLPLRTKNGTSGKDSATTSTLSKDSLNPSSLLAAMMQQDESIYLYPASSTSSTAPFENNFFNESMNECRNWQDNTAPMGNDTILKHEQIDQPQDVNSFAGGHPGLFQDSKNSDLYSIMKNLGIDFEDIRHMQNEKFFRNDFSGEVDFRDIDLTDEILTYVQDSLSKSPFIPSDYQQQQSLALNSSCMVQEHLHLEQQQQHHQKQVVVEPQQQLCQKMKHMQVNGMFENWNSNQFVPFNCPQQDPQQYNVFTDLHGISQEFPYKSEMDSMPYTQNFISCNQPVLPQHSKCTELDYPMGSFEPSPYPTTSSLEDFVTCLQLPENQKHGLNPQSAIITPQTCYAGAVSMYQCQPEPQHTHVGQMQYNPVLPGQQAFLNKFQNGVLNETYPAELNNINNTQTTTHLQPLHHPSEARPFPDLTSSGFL

N#Cc1ccc(CC(=O)c2cccc(C(F)(F)F)c2)cc1
inactive: Potency [1] | Potency [2] | Potency [3] | Potency [4] | Potency [5] | Potency [6] | Potency [7] | outcome [8] | outcome [9] | Potency [10] | Potency [11] | Potency [12] | outcome [13] | Potency [14] | Potency [15] | outcome [16]

CC(O)C(C)O (centres undefined)
inactive: Potency [1] | Potency [2] | Potency [3] | Potency [4] | Potency [5] | Potency [6] | Potency [7] | outcome [8] | outcome [9] | Potency [10] | Potency [11] | outcome [13] | Potency [15] | outcome [16] | outcome [17]

O=C(O)CNc1ccccc1
inactive: Potency [1] | Potency [2] | Potency [3] | Potency [4] | Potency [5] | Potency [6] | Potency [7] | outcome [8] | outcome [9] | Potency [10] | Potency [11] | Potency [14] | outcome [18] | Potency [15] | outcome [16] | outcome [17]

CCCCCCCCCCCCCCCCN
inactive: Potency [1] | Potency [19] | Potency [2] | Potency [6] | Potency [7] | outcome [8] | outcome [9] | Potency [10] | outcome [13] | outcome [20] | Potency [14] | outcome [18] | Potency [15] | outcome [16] | outcome [17]

Cc1cc(N)n(-c2ccccc2)n1
inactive: Potency [1] | Potency [2] | Potency [3] | Potency [4] | Potency [5] | Potency [6] | Potency [7] | outcome [8] | outcome [9] | Potency [10] | Potency [11] | Potency [12] | outcome [13] | Potency [14] | Potency [15] | outcome [16] | outcome [17]

COc1cccc([C@H](O)C2CCN(CCc3ccc(F)cc3)CC2)c1OC
inactive: Potency [1] | Potency [19] | Potency [4] | Potency [5] | outcome [8] | outcome [9] | Potency [10] | outcome [13] | outcome [20] | outcome [18] | Potency [15] | outcome [16]

C/C=C1\[C@H]2C=C(C)C[C@]1(N)c1ccc(=O)[nH]c1C2
inactive: Potency [1] | Potency [2] | Potency [3] | Potency [4] | Potency [5] | Potency [6] | Potency [7] | outcome [8] | outcome [9] | Potency [10] | Potency [11] | Potency [12] | outcome [13] | outcome [20] | outcome [18] | Potency [15]

CC1=CC(=C(c2ccc(N)cc2)c2ccc(N)cc2)C=CC1=N
inactive: viability change, negative = cytotoxic [2] -14.7% [at 8.47 µM] | activation [3] -4.84% [at 7.08 µM] | activity change, negative = cytotoxicity [5] -29.3% [at 5.95 µM] | viability change, negative = cytotoxic [7] -12.3% [at 8.36 µM] | activity change, negative = cytotoxicity [8] -5.14% [at 5.95 µM] | activation [9] -0.545% [at 5.95 µM] | activation [11] -0.0637% [at 5.95 µM] | viability change, negative = cytotoxic [12] -32.9% [at 6.26 µM] | ratio activity, negative = inhibition [13] -10.9% [at 6.26 µM] | activity change, negative = cytotoxicity [15] -5.62% [at 5.95 µM] | activation [16] -2.54% [at 6.01 µM]
active: Potency [1] 11.9 µM | Potency [2] 18.8 µM

Sc1nc(S)nc(S)n1
inactive: Potency [1] | Potency [19] | Potency [5] | Potency [7] | outcome [8] | outcome [9] | Potency [10] | Potency [11] | Potency [12] | outcome [13] | outcome [20] | outcome [18] | Potency [15] | outcome [16]
